Test [1] is described as follows: BSK_3C_Vis: BioMAP Diversity Plus: 3C Assay for Morphology Visualization (AID 2283025).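 Also: fitted both ways so gain or loss versus DMSO counts.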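 As to AC50: light microscopy image of cell morphology used as background control.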 The conditions noted are these: primary human endothelial cells (HUVEC). In outline: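 Chemicals were added to primary human umbilical vein endothelium, cells were incubated 24 h, and morphology was then visualized by light microscopy. Gain or loss of signal was fitted bidirectionally relative to DMSO.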

Read-out in test [2]: Pselectin, SELP (gene 6403)
The test is described as follows: BSK_4H_Pselectin: BioMAP Diversity Plus: 4H Assay for Pselectin Biomarker Activity (AID 2283026). The conditions noted are these: primary human endothelial cells (HUVEC); actives raise or lower the signal. Summed up: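 ELISA read-out of P-selectin on human umbilical vein endothelium after 24 h of dosing. Values derive from bidirectional fitting relative to DMSO. Parallel SRB protein staining flagged overt cytotoxicity.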

A short description of test [3]: BSK_4H_SRB: Viability Assessment in the BioMAP Diversity Plus: 4H Assay (AID 2283027).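 Also: cells exposed to compound for 24 h before staining.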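 As to AC50: curves fitted both ways versus DMSO so AC50 may be loss or gain.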 The conditions noted are these: primary human endothelial cells (HUVEC). Summed up:
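Human umbilical vein endothelial cells were dosed with chemical and, after 24 h, fixed with 10% TCA, stained with 0.1% sulforhodamine B, and read at 560 nm to give total protein as a cytotoxicity measure. Bidirectional fitting relative to DMSO control.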

Test [4] in a line: BSK_BE3C_SRB: Viability Assessment in the BioMAP Diversity Plus: BE3C Assay (AID 2283028).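 As to AC50: fitted both ways so AC50 may mark signal gain or loss versus DMSO.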 To be noted: primary human bronchial epithelial cells. In outline: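 Cytotoxicity read-out: SRB (0.1%) staining of TCA-fixed (10%) human lung bronchial epithelial cells, absorbance 560 nm, 24 h post-dosing. Curves fitted both directions relative to DMSO.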
Read-out in test [5]: Thrombomodulin, THBD (gene 7056)
The test is described as follows: BSK_3C_Thrombomodulin: BioMAP Diversity Plus: 3C Assay for Thrombomodulin Biomarker Activity (AID 2283029). The conditions noted are these: primary human endothelial cells (HUVEC); actives raise or lower the signal. In outline:
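Read-out is ELISA of thrombomodulin on human umbilical vein endothelium 24 h after chemical dosing. Gain or loss of signal is scored relative to DMSO. Overt cytotoxicity is checked in parallel cultures by sulforhodamine B staining.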

Read-out in test [6]: Urokinase-type plasminogen activator receptor (uPAR), PLAUR (gene 5329)
The test is described as follows: BSK_4H_uPAR: BioMAP Diversity Plus: 4H Assay for Urokinase-type plasminogen activator receptor (uPAR) Biomarker Activity (AID 2283030). To be noted: primary human endothelial cells (HUVEC); actives raise or lower the signal. Summed up: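 uPAR level read by ELISA on HUVEC cultures (BioMAP 4H) 24 h post-dosing, analyzed for gain or loss relative to DMSO. Parallel SRB staining assessed overt cytotoxicity.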

Read-out in test [7]: Human Leukocyte Antigen - DR isotype (HLADR), HLA-DRA (gene 3122)
The test is described as follows: BSK_BE3C_HLADR: BioMAP Diversity Plus: BE3C Assay for Human Leukocyte Antigen - DR isotype (HLADR) Biomarker Activity (AID 2283032). To be noted: primary human bronchial epithelial cells; actives raise or lower the signal. In outline:
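ELISA read-out of HLA-DR on human lung bronchial epithelial primary cells, measured 24 h post-dosing. Both increases and decreases were scored relative to DMSO vehicle.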

Read-out in test [8]: Vascular cell adhesion molecule 1 (VCAM1), VCAM1 (gene 7412)
The test is described as follows: BSK_4H_VCAM1: BioMAP Diversity Plus: 4H Assay for Vascular cell adhesion molecule 1 (VCAM1) Biomarker Activity (AID 2283033).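 As to outcome: cell-surface VCAM-1 protein measured by ELISA.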 To be noted: primary human endothelial cells (HUVEC); actives raise or lower the signal. In outline:
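ELISA read-out of VCAM-1 on human umbilical vein endothelium 24 hours after chemical dosing; gain or loss of signal was fitted relative to DMSO, with sulforhodamine B staining of parallel cultures flagging overt cytotoxicity.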

Read-out in test [9]: Interferon-gamma inducible Protein 10 (IP10), CXCL10 (gene 3627)
The test is described as follows: BSK_BE3C_IP10: BioMAP Diversity Plus: BE3C Assay for Interferon-gamma inducible Protein 10 (IP10) Biomarker Activity (AID 2283034). To be noted: primary human bronchial epithelial cells; actives raise or lower the signal. Summed up:
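Chemical is dosed onto human lung bronchial epithelial primary cells, cultures are incubated 24 h, and IP-10 is then quantified by ELISA. Gain or loss of signal is fitted in both directions relative to DMSO.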

Read-out in test [10]: Vascular endothelial growth factor receptor 2 (Homo sapiens) (UniProt P35968)
The test is described as follows: BSK_4H_VEGFRII: BioMAP Diversity Plus: 4H Assay for Vascular endothelial growth factor receptor 2 (VEGFR2) Biomarker Activity (AID 2283031).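 As to AC50: cell-surface VEGFR2 protein level quantified by ELISA.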 The conditions noted are these: primary human endothelial cells (HUVEC); actives raise or lower the signal. In outline: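 Measured by ELISA after 24 h of compound treatment: VEGFR2 on primary human umbilical vein endothelial cells, fitted in both directions relative to DMSO. Parallel cultures received SRB staining (560 nm) for overt cytotoxicity.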

The source made the active and inactive calls. The calls were made as follows: active = hit-call score of the fitted dose curve at least 0.9, where 1 is the maximum; inactive = score below 0.9.

Turning to `O=[Si]=O`, the outcome in test [1], in [2], in [3], in test [4], in test [5] and in test [6] was inactive. In addition, the result in test [7], in test [8] and in test [9] was inactive.
As to `Cc1cn([C@H]2C=C[C@@H](CO)O2)c(=O)[nH]c1=O`, the outcome in [1], in [2], in [3], in test [4], in [5] and in test [6] was inactive. The result in test [10], in test [7], in test [8] and in [9] was inactive.
With `COc1ccc(OC(F)(F)F)cc1CN[C@H]1CCCN[C@H]1c1ccccc1`, the AC50 is 3.29 µM (active) in [1], 14.3 µM (active) in [3], 17.8 µM (active) in test [5] and 20 µM (active) in test [6]. The result in [2], in [4], in test [10], in test [7], in [8] and in test [9] was inactive.
For the compound `CC1(C)C(=O)NC(=O)N1CO`, the result in test [1], in test [2], in [3], in test [4], in test [5] and in test [6] was inactive. Moreover, the outcome in test [10], in test [7], in test [8] and in test [9] was inactive.
In the case of `O=NO`, the outcome in test [1], in [2], in test [3], in [4], in [5] and in test [6] was inactive. Besides, the result in test [10], in test [7], in test [8] and in [9] was inactive.
For the compound `CC(C)OC(=O)C(C)(C)Oc1ccc(C(=O)c2ccc(Cl)cc2)cc1`, the AC50 in test [1] is 39 µM (active); in test [2] it was 32.8 µM (active); in [8] it was 17 µM (active). Moreover, the result in test [3], in test [4], in test [6], in test [7] and in test [9] was inactive.
On to `CC(=O)OCC(COC(C)=O)OC(C)=O`, for which the result in test [1], in test [2], in test [3], in test [4], in [5] and in [6] was inactive. For the same compound, the result in [10], in test [7], in test [8] and in test [9] was inactive.
For `O=C(O)CC(O)(CC(=O)O)C(=O)O`, the outcome in [1], in test [2], in test [3], in test [4], in test [5] and in test [6] was inactive. The outcome in [10], in test [7], in test [8] and in [9] was inactive.
Take `OCC(CO)n1cnc(-c2ccc(F)cc2)c1-c1ccnc(Oc2ccccc2)n1`: the outcome in [1], in [2], in test [3], in [4], in test [6] and in [10] was inactive. The result in test [7], in test [8] and in test [9] was inactive. Besides, the AC50 in test [5] is 2.28 µM (active).
On to `O=Cc1ccccc1C=O`, for which the outcome in test [1], in test [2], in [3], in test [4], in test [5] and in test [6] was inactive. Besides, the result in test [10], in test [7], in test [8] and in test [9] was inactive.
For `Nc1nc(=S)c2[nH]cnc2[nH]1`, the result in test [1], in [2], in [3], in [4], in test [5] and in test [6] was inactive. Also, the outcome in test [10], in test [7] and in test [9] was inactive.
As to `Nc1nc(Cl)nc2c1ncn2[C@H]1C[C@H](O)[C@@H](CO)O1`, the AC50 was 38.6 µM (active) in test [1], 18.5 µM (active) in test [6] and 2.65 µM (active) in test [10]. In addition, the result in [2], in test [3], in test [4], in [5], in [7] and in [8] was inactive. Besides, in test [9], the result was inactive.
As to `S=c1[nH]c2ccccc2s1`, the outcome in test [1], in test [2], in [3], in test [4], in test [5] and in test [6] was inactive. The result in test [10], in test [7], in test [8] and in test [9] was inactive.
As to `N[C@@H](Cc1c[nH]c2ccccc12)C(=O)O`, the outcome in [1], in test [2], in test [3], in test [4], in [5] and in [6] was inactive. Besides, the result in [10], in [7], in [8] and in test [9] was inactive.
Take `CCc1cc(C2=C(C(=O)O)N(c3ccccc3C(F)(F)F)S(=O)(=O)c3ccccc32)cc2c1OCO2`: the outcome in test [1], in test [2], in [3], in [4], in [6] and in [10] was inactive. For the same compound, the result in test [7], in test [8] and in [9] was inactive. Also, the AC50 in test [5] is 10.2 µM (active).
Regarding `CC(C)(C)c1ccccc1`, the outcome in test [1], in [2], in test [3], in test [4], in test [5] and in test [6] was inactive. The outcome in test [10], in [7], in test [8] and in [9] was inactive.
Take `CCCC[C@H]1CN(CC2CCOCC2)C(=O)OC12CCN(C1(C)CCN(C(=O)c3c(C)ncnc3C)CC1)CC2`: the result in test [1], in test [2], in test [3], in test [4], in test [5] and in test [6] was inactive. Further, the outcome in test [10], in test [7], in test [8] and in test [9] was inactive.
Take `CCCCCCCCCCCCCCCCO`: the result in test [1], in test [2], in test [3], in test [4], in [5] and in test [6] was inactive. For the same compound, the outcome in test [10], in test [7], in [8] and in test [9] was inactive.
With `CC(N)=O`, the outcome in [1], in test [2], in test [3], in test [4], in [5] and in [6] was inactive. Further, the result in [10], in test [7], in [8] and in test [9] was inactive.
On to `CCCCCCC(C=O)=Cc1ccccc1`, for which the AC50 is 37.5 µM (active) in test [1], 31.1 µM (active) in test [2], 31.8 µM (active) in test [3] and 33.5 µM (active) in test [8]. For the same compound, the outcome in test [4], in test [5], in test [6], in test [10], in [7] and in test [9] was inactive.
On to `CCCCCCCCCCCCCCOS(=O)(=O)O`, for which the outcome in test [1], in test [2], in [3], in test [6] and in [10] was inactive. Besides, the AC50 in test [4] was 21.2 µM (active); in test [5], 33.8 µM (active); in test [7], 20 µM (active); in test [8] it was 20 µM (active); in test [9], 17.4 µM (active).
As for `NC(=Nc1ccccc1)Nc1ccccc1`, the outcome in [1], in [3], in test [4], in test [5], in test [6] and in [10] was inactive. Besides, the outcome in test [7], in [8] and in test [9] was inactive.

Source of the values: PubChem BioAssay (EPA / NIEHS).
